# KB-V1 MDR tox – qHTS assay for MDR1-selective chemotherapeutics: Primary screen using the drug-selected MDR subline cells KB-V1; KB-V1 MDR cells viability, CellTiter-Glo, 72 h; Potency, µM (titrated, usually from 46.1 µM), usual class: cytotoxic; 400,000 compounds, 3.4% hits; AID 1347076, 2019; also: nearly all actives have a fitted effect of over 60% in size
#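 KB-V1, DMEM (no phenol red) + 10% FBS; cpd pin-transferred, titration series; 72 h, 37 degrees C; CellTiter-Glo, luminescence. Data normalized, curve-fit.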
# KB-3-1 tox – qHTS assay for MDR1-selective chemotherapeutics: Primary screen using the parental adenocarcinoma cell KB-3-1. Potency, µM (series often up to 46.1 µM), most hits filed as cytotoxic. 400,000 compounds, 1.4% hits. KB-3-1 viability, CellTiter-Glo ATP luminescence, 72 h; also: nearly all actives have a fitted effect of over 60% in size
#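 Cytotoxicity in the drug-sensitive parental line KB-3-1 was scored as loss of CellTiter-Glo luminescence following 72 h incubation with compound. Values come from curve fitting of normalized concentration-response data.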
# HT1080NT lethal – qHTS for induction of synthetic lethality in tumor cells producing 2HG: qHTS for the HT-1080-NT fibrosarcoma cell line | HT-1080-NT fibrosarcoma viability, CellTiter-Glo ATP luminescence, 48 h | Potency, µM (series often up to 46.1 µM), without a hit: at the top dose activity, negative = less viability, usual class: cytotoxic | 360,000 compounds, 1.6% hits;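 also: NT is the 2HG producing partner of a matched IDH1 knockdown line; 0% = DMSO-treated cells and -100% = media-only wells without cells; nearly all actives have a fitted effect of over 55% in size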
#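 Compounds were tested in concentration-response format on HT-1080-NT cells for 48 hours at 37 degrees C. Cell viability came from CellTiter-Glo luminescence; curves were classified by r2, response magnitude and activity.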
# HT1080 IDH1KD tx – qHTS for induction of synthetic lethality in tumor cells producing 2HG: qHTS for the HT-1080-IDH1KD cell line; Potency, µM (highest dose often 46.1 µM), for inactives: top-dose activity, negative = toxicity, actives largely listed as cytotoxic; 360,000 compounds, 2% hits; HT-1080 IDH1 knockdown viability, ATP luminescence, 48 h; AID 686971, 2013;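 also: 0% = DMSO wells and -100% = cell-free medium wells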
#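 Using the IDH1-knockdown HT-1080 line run in the same batch and compound series as the NT line, viability after 48 h at 37 °C was determined by CellTiter-Glo luminescence and expressed as % activity.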
# DT40 TDP1 no CPT – qHTS for Inhibitors of human tyrosyl-DNA phosphodiesterase 1 (TDP1): qHTS in cells in absence of CPT; DT40 Tdp1-/- hTDP1 cells, no CPT, ATP luminescence, 48 h; Potency, µM (top dose mostly 46.2 µM), for the others: top-dose activity change, negative = growth inhibition, hits mostly inhibitors; 420,000 compounds, 15% hits; AID 686978, 2013; also: nearly all actives have a fitted effect of over 55% in size
#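 Luminescent ATP content (CellTiter-Glo) served as the growth readout. Knockout chicken DT40 cells expressing human TDP1 were exposed to compounds without camptothecin for a minimum 48 hr at 37 °C.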
# DT40 TDP1 CPT – qHTS for Inhibitors of human tyrosyl-DNA phosphodiesterase 1 (TDP1): qHTS in cells in presence of CPT; chicken DT40 Tdp1-/-;hTDP1 cells + 20 nM CPT, ATP luminescence, 48 h; Potency, µM (highest dose often 46.2 µM), without a hit: top-dose activity change, negative = growth inhibition, usual class: inhibitors; 420,000 compounds, 12% hits; AID 686979, 2013; also: nearly all actives have a fitted effect of over 55% in size
#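 Chicken DT40 Tdp1-/- cells stably complemented with human TDP1 were seeded at 400 cells/well in medium containing 20 nM camptothecin, exposed to pin-transferred compounds, and grown at 37 °C for at least 48 hr. Viability was read as ATP luminescence.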
# * hit, by the source's call; i = inactive; ? = inconclusive; / = no result shown; [ ] = remark or other dose. Only some compounds are listed: those with a hit (about 19% of all), similar ones and a draw of the others. Calls follow the shape of the dose curve; as a rule, active = well fitted curve in the direction sought with a large enough effect; inconclusive = small, poorly fitted or top-dose-only effect, or another doubt; inactive = no such curve, though single readings can be large; an effect the other way counts as inactive or inconclusive. Unless noted, % is scaled to controls: 0 for no effect and ±100 for the full control effect; potency is read from the fitted curve at half-maximal effect.
SMILES,KB-V1 MDR tox,KB-3-1 tox,HT1080NT lethal,HT1080 IDH1KD tx,DT40 TDP1 no CPT,DT40 TDP1 CPT
Cc1sc(NC(=O)CCl)c(C(=O)c2ccccc2)c1C,i,?,?,?,9.2µM*,18µM*
Cc1ccc(Cl)cc1NC(=O)CCS(=O)(=O)c1cccc2nonc12,i,i,2%,-12%,?,15µM*
Cc1ccc(-n2c(CNc3ccc(F)cc3)nnc2SCC(=O)NCc2ccco2)cc1,i,i,13%,-1%,?,16µM*
CCOC(=O)C1=CN(Cc2ccco2)S(=O)(=O)N(CC)C1c1ccc(F)c(Cl)c1 (stereo not drawn),i,i,0%,-3%,?,?
CC(=O)N1CSCC1C(=O)NNS(=O)(=O)c1cccc(C(F)(F)F)c1 (stereo not drawn),i,i,0%,-1%,-9%,12%
Cc1cnc2ccccc2c1C,i,i,/,/,-19%,2%
C=CCSc1nnc(C2CCCN(Cc3ccccc3O)C2)n1C (stereo not drawn),/,/,/,/,-2%,0%
Cc1nn(Cc2ccc(Cl)c(Cl)c2)c(C)c1NC(=O)c1noc2c1CCCCC2,i,i,-3%[9.24 µM],-14%,13µM*,12µM*
CC[C@H]1CCCCc2ccccc2[C@@H](C(=O)C[C@@H](O)CC(C)=O)OC1=O,i,i,9%,4%,?,15µM*
C/C(=N\O)c1ccc2c(c1)OCCO2,i,i,2%,-1%,3.7µM*,-4%
COCCNC(=O)/C(C#N)=C/c1ccccc1Br,i,i,0%,2%,16µM*,15µM*
COc1ccc(CCn2c(SCCN3CCCCC3)nc3ccccc3c2=O)cc1OC,i,i,3%,3%,16µM*,?
CSc1cccc(NC(=O)C2CCN(S(=O)(=O)c3ccc4c(c3)CCCN4C(=O)C3CCC3)CC2)c1,i,i,/,/,12µM*,?
CCN(C(=O)CSc1nc2n[nH]c(C)c2c(=N)n1-c1cccc(OC)c1)c1cccc(C)c1,?,?,/,/,?,23µM*
O=C(c1ccc(N2CCC(NCCCn3ncc4ccccc43)CC2)cc1)N1CCc2ccccc2C1,/,/,/,/,?,6%[9.04 µM]
CCOc1cc(C(=O)Nc2cccc(-c3nc4ccccc4o3)c2)cc(OCC)c1OCC,i,i,/,/,?,0%
COc1ccc(Cl)cc1NC(=O)CN(C)C(=O)CCNC(=O)c1ccccc1OC,i,i,-2%,-2%,?,-27%
O=C(c1ccccc1F)N1CCCC(c2ccccc2)C1 (stereo not drawn),23µM*,i,15%,11%,-27%,-22%
CCc1cc2c(cc3c(=O)n(CC(=O)N4CCN(c5ccccn5)CC4)nc(CC)n32)s1,i,i,12%,-3%,?,?
CCCC(C(=O)NC1CCCC1)N(CC1CCCO1)C(=O)c1snc(C(N)=O)c1N (stereo not drawn),4.1µM*,i,-4%,-5%,2%,2%
O=C(c1ccccc1)c1nn(-c2cccc(Cl)c2)c2nc(-c3ccccc3)cc(=O)n12,4.1µM*,?,0%,1%,?,-30%
Cc1cc(C)c(NC(=O)Cn2c(=O)n(CCC(C)C)c(=O)c3cccnc32)c(C)c1,i,i,/,/,?,?
CCc1cccc(NC(=O)c2nnn(Cc3ccc(SC)cc3)c2N)c1,i,i,/,/,-2%,-2%
Cc1ccc(Cl)cc1N1CCN(C(=O)Cn2c(-c3cccs3)cc3cc(F)ccc32)CC1,i,i,/,/,-8%,-22%
Cc1occc1-c1nnc(SCCCC(=O)c2ccc(F)cc2)n1C,?,i,-4%,-1%,16µM*,18µM*
SMILES,KB-V1 MDR tox,KB-3-1 tox,HT1080NT lethal,HT1080 IDH1KD tx,DT40 TDP1 no CPT,DT40 TDP1 CPT
CCC1(C)CC(CCN(Cc2ccco2)C(C)=O)(c2ccccc2)CCO1 (stereo not drawn),i,i,4%,-19%,?,?
CC1=C(C(=O)OC(C)C)[C@@H](c2cccc3nonc23)C([N+](=O)[O-])=C(C)N1,/,/,/,/,15µM*,?
CC1(C)CC(=O)CC(=O)/C1=N\Nc1c(Cl)cc(Cl)cc1Cl,i,i,10%,5%,18µM*,?
COc1ccc2nc(C)cc(Nc3ccc(N4CCN(C)CC4)cc3)c2c1,?,i,?,?,3.3µM*,4.6µM*
CC(=Nc1ccccc1)C1=C(O)C(Cc2ccc(F)cc2)NC1=O (stereo not drawn),?,1.8µM*,2.6µM*,2.6µM*,1.2µM*,1µM*
CCCOc1ccc(Oc2nc(NC)nc(N3CCOCC3)n2)nn1,/,/,/,/,-10%,?
COc1cc(C)c(NC(C)C(=O)c2c(C)[nH]c3ccccc23)cc1OC (stereo not drawn),i,i,/,/,?,?
Cc1ccc(CNC(=O)Cn2c(=O)n(Cc3ccccc3)c(=O)c3sc4ccccc4c32)cc1,?,i,/,/,?,?
O=S(=O)(c1ccccc1)c1nc(-c2cccc(Cl)c2)oc1N1CCOCC1,i,i,-3%,-5%,18µM*,?
Cc1ccc2cc(C3CC(c4ccco4)=NN3C(=O)CCC(=O)O)c(Cl)nc2c1 (stereo not drawn),i,i,17%,12%,16µM*,?
CCc1ccc(CNc2nc3nc(C)c(Cc4ccccc4)c(=O)n3[nH]2)cc1,i,i,/,/,?,?
Cc1ccc(S(=O)(=O)Nc2cccc(C(=O)NCC(c3ccco3)N(C)C)c2)cc1F (stereo not drawn),i,i,7%,4%,21µM*,?
O=c1c(O)c(-c2ccc(O)cc2)oc2cc(O)ccc12,/,/,/,/,30µM*,27µM*
CCCCC[C@H](C)N1C[C@H](COCc2ccccc2)Oc2cc(N3CCC[C@H]3COC)ccc2S1(=O)=O,?,i,-5%,-18%,18µM*,?
